RXFP1 ag – RXFP1 (human) receptor agonism | Q9HBX9 | Potency, µM (highest dose often 57.5 µM), hits mostly activators | HEK293T-RXFP1 cAMP TR-FRET, 30 min; response scale: percent of porcine relaxin response, buffer zero | hit rate 0.3% among 370,000 | AID 2676; active = well fitted activation curve with a large enough effect; inconclusive = small, poorly fitted or top-dose-only effect; also: nearly all actives have a fitted effect of over 60% in size
Target sequence (Q9HBX9 whole entry, looked up): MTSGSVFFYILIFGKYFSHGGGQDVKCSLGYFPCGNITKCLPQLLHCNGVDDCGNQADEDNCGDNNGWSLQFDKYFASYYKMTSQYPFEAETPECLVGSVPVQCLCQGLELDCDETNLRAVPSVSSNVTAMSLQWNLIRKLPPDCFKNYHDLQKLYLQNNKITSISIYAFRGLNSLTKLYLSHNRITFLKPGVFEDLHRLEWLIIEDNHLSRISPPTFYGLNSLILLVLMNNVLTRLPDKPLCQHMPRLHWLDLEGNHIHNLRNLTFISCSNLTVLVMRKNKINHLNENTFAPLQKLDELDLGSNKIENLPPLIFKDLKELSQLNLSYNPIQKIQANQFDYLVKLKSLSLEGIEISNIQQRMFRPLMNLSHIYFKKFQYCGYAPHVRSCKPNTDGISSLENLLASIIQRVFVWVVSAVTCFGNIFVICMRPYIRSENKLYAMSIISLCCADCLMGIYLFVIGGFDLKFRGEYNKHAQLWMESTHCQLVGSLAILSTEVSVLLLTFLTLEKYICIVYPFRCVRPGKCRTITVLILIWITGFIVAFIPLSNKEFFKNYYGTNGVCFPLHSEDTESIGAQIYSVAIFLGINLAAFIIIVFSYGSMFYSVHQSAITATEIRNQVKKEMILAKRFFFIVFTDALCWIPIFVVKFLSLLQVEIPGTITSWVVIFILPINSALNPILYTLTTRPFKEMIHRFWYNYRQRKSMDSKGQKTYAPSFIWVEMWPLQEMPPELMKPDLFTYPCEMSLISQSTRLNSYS
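HEK293T cells stably expressing RXFP1 were pretreated with the PDE4 inhibitor Ro 20174, exposed to compounds for 30 min at 37C, lysed, and cAMP was read by TR-FRET. Data normalized to buffer (basal) and 29 nM porcine relaxin (100%).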
gsp ag – agonists of gsp mutant (McCune-Albright syndrome). gsp mutant cells, cAMP HTRF, 30 min. Potency, µM (titrated, usually from 76.9 µM), actives largely listed as activators. hit rate 0.13% among 340,000; active = well fitted activation curve with a large enough effect; inconclusive = small, poorly fitted or top-dose-only effect, or another doubt; inactive = no such curve, though single readings can be large or run the other way; cell line not stated here;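 also: phosphodiesterase inhibitor Ro 20-1724 added with compounds to block cAMP breakdown; nearly all actives have a fitted effect of over 60% in size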
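Cells stably selected in G418 were plated at 2000/well, grown 16-24 hr, then given compounds in DMSO with the PDE inhibitor […] (300 uM solution added) for 30 min at 37C; cAMP was read by HTRF.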
gsp antagonist – antagonizes gsp, the McCune-Albright syndrome mutation | Potency, µM (series often up to 76.9 µM), actives largely listed as inhibitors | hit rate 0.4% among 340,000 | gsp-mutant cells, cAMP HTRF, 30 min; calls by dose curve; cell line not stated here;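 also: intracellular cAMP measured with PDE inhibitor Ro 20-1724 present during compound exposure; nearly all actives have a fitted effect of over 65% in size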
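HTRF cAMP read-out (cAMP-d2 plus anti-cAMP antibody-K in lysis buffer, 30 min RT). Before lysis, cells are exposed to compounds with […] for 30 min at 37C in DPBS containing Ca/Mg, BSA and Tween 20.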
Akt phos inh – blocks phosphorylation of Akt | Neuro2A IGF-stimulated pAkt S473 HTRF, 20 min; hits give low values | activity change, % for hits at 50 µM | hit rate 0.32% among 360,000 | AID 651550; in the data active = activity change below about -80%; inconclusive = mostly about -51% to -80%
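Single-point screen (50 µM final compound) in Neuro2A cells stimulated 20 min with 6 nM IGF at 37 deg C. After lysis, Ser473-phosphorylated Akt read by HTRF (ex 330 nm, em 615/665 nm) as the 665/615 ratio.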
RXFP1 antag – RXFP1 (human) relaxin receptor antagonism; Q9HBX9; HEK293-RXFP1, relaxin-stimulated cAMP HTRF, 30 min; hits give low values; activity change, negative = inhibition, % at 57.5 µM; hit rate 0.59% among 350,000;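 active = activity change of -60% or lower, but not beyond a set lower limit; inconclusive = change between -60% and -40%, or beyond the set limit; inactive = change above -40%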
Numbers stand for hits; . = inactive; ? = inconclusive; / = not tested or not shown; [ ] = remark or other dose. An excerpt weighted towards active compounds, which were near 1.2% of everything screened.

SMILES	RXFP1 ag	gsp ag	gsp antagonist	Akt phos inh	RXFP1 antag
Cc1ccc(NC(=O)Cn2c(=O)n(Cc3nc(-c4ccccc4)no3)c(=O)c3ccccc32)c(C)c1	?	/	/	/	.
COc1cc(NC(=O)CSc2nc(-c3ccc(C(C)C)cc3)no2)cc(OC)c1	.	/	/	/	.
CCOc1ccc(Nc2nc(N)c(C(=O)c3ccccc3Cl)s2)cc1	25.1µM	/	/	/	.
CCCOc1ccc(NC(=O)CC2C(=O)N(CC)C(=S)N2CCCN2CCN(Cc3ccccc3)CC2)cc1 (configuration not stated)	.	.	.	.	-65
O=C(c1cnc(N2CCCCC2)c2ccccc12)N1CCN(c2ccc(Cl)cc2)CC1	.	/	/	/	?
Cc1cccc(C(=O)N2CCc3cc(CNC(=O)c4ccnn4C)ccc32)c1	.	/	/	/	.
CCOc1ccc2[nH]c(=O)c(CN(CCCN3CCOCC3)Cc3nnnn3Cc3ccc(OC)cc3)cc2c1	.	.[15.4 µM]	/	.	.
OCCn1c(-c2ccc(F)cc2)csc1=Nc1ccccc1	.	.	.	.	.
Cc1cc2nc(-c3ccc(SCC(=O)N4CCN(C(=O)c5ccco5)CC4)nc3)[nH]c2cc1C	.	?	.	-94.2%	.
Cc1ccc(-c2n[nH]c(=S)c3ccccc23)cc1	.	?	.	.	.
CN1CC(c2ccccn2)C2(SC(=S)N(Cc3ccccc3)C2=O)C12C(=O)Nc1ccccc12 (configuration not stated)	.	.	.	-84%	.
CC1(C)CC2(CCO1)OC(=O)CC2C(=O)Nc1cccc2ccccc12 (configuration not stated)	.	.	.	-88%	.
Cc1nnc2sc(SCC(=O)N3CCCCC3)nn2c1=O	.	28µM	.	.	.
N#Cc1cn(CCOc2ccc(F)cc2)c2ccccc12	.	?	.	-117%	.
COc1ccc(C(C(=O)NC2CCCC2)N(C(=O)c2ccco2)c2ccc3c(c2)OCO3)cc1OC (configuration not stated)	.	.	.	-109%	.
Cc1csc(NC(=O)Cc2ccccc2Cl)n1	.	?	.	.	.
O=C(c1ccc(F)cc1)N1c2nc(-c3ccco3)nn2C2(CCCCC2)[C@@H]2CCCC[C@@H]21	.	/	/	/	-71
COc1cccc(-n2c(C)nc3c(cnn3-c3ccc(C)c(C)c3)c2=O)c1	.	/	/	/	/
CN(C)S(=O)(=O)c1ccc(-c2csc(N/N=C/c3ccc(O)cc3)n2)cc1	.	.[15.4 µM]	32µM	.	?
CO/N=C/c1ccc(N2CCN(C(=O)c3ccc(F)cc3)CC2)c([N+](=O)[O-])c1	.	.	35µM	.	.
COc1ccc(NC(=S)NC(=O)/C=C/c2ccco2)c(OC)c1	.	.	?	.	-80.5
CCCn1c(=S)[nH]c2cc(C(=O)N(CCO)Cc3ccccc3)ccc2c1=O	.	.	.	.	-74.7
Cc1ccc(/C=N/NC(=O)C(C)Oc2ccccc2[N+](=O)[O-])s1 (configuration not stated)	.	.	11µM	.	/
COc1ccc([C@]23Cc4cc(C#N)ccc4C(O2)C2=C(CC4(CCCCC4)OC2=O)O3)cc1	.[11.5 µM]	/	/	/	/
O=C(O)c1cc(N2C(=O)CCC2=O)ccc1NCc1cccnc1	.	?	.	.	.
SMILES	RXFP1 ag	gsp ag	gsp antagonist	Akt phos inh	RXFP1 antag
CCN(C(=O)c1ccc2c(Cl)c3c(nc2c1)CCC3)c1cccc(C)c1	.	/	/	/	/
COc1ccc(OC)c(NC(=O)Cn2c(=O)c3cccn3c3ccccc32)c1	.	/	/	/	.
Cn1c(O)c(/C=N/NC(=O)c2cc3ccccc3cc2O)c2ccccc21	.	.[15.4 µM]	35.5µM	.	?
O=C(Nc1cc(C(=O)N2CCCC2)ccc1N1CCCC1)c1ccccc1F	.	?	6.3µM	/	.
C=CCn1c(Sc2nnc(C)s2)nc2c1c(=O)[nH]c(=O)n2C	.	.	.	-124%	.
CCC(C(=O)NC1CCC(C)CC1)n1nc(C)c2sc3ccccc3c2c1=O (configuration not stated)	.	/	/	/	?
Cc1cc(N2CCCCCC2)nc2ccc(F)cc12	/	.	?	-92%	.
C[C@H]1O[C@@H](O[C@H]2CC[C@@]3(C)[C@H](CC[C@@H]4[C@@H]3C[C@@H](O)[C@]3(C)[C@@H](C5=CC(=O)OC5)CC[C@]43O)C2)C[C@H](O)[C@@H]1O[C@H]1C[C@H](O)[C@H](O[C@H]2C[C@H](O)[C@H](O[C@@H]3O[C@H](CO)[C@@H](O)[C@H](O)[C@H]3O)[C@@H](C)O2)[C@@H](C)O1	/	/	/	/	.
O/N=C1\CCc2cc(Cl)ccc21	.	.	.	-102.0%	.
COc1c(C)c2c(c(O)c1C/C=C(\C)CCC(=O)OCCN1CCOCC1)C(=O)OC2	/	/	/	/	.
COc1cccc(C2C(C(=O)c3sc(C)nc3C)=C(O)C(=O)N2CCN2CCOCC2)c1OC (configuration not stated)	.	.	.	-122%	.
COc1cccc(Cl)c1NC(=O)N1CCc2c([nH]c3ccccc23)C1C(F)(F)F (configuration not stated)	.	?	.	.	-75
CCCCc1c(C)[nH]c(=S)[nH]c1=O	.	?	.	.	.
COc1cccc(CNc2ccc(Br)cn2)c1O	.	.	.	.	.
CC(C)(C)CC(=O)Nc1nnc(C(F)(F)F)s1	.	.	.	.	.
O=C(Nc1nccs1)c1cccc(S(=O)(=O)N2CCOCC2)c1	.	.	.	-114%	.
CC(=O)OCCCN1c2ccccc2Nc2nnc(-c3ccccc3)cc21	.	.	40µM	.	.
CC(C)(C)c1ccc(C(=O)Nc2ccc3nc(SCC(=O)N4CCCC4)sc3c2)cc1	.	/	/	/	-101
O=C(Nc1ccc2nc(SCC(=O)N3CCOCC3)sc2c1)c1ccc(Br)cc1	.	/	/	/	.
CC(=O)Oc1cc2c(C(C)=O)coc2c2ccccc12	.	.	.	-144.4%	.
CC(C)(Sc1cc(C(C)(C)C)c(O)c(C(C)(C)C)c1)Sc1cc(C(C)(C)C)c(O)c(C(C)(C)C)c1	.	/	.	.	.
CC1CN(Cc2c(O)ccc3c(=O)c(-c4ccccc4)coc23)CC(C)O1 (configuration not stated)	.	.[15.4 µM]	.	.	.
Cc1ccc2oc(C(=O)N(Cc3cccc(F)c3)C3CCS(=O)(=O)C3)c(C)c2c1 (configuration not stated)	.	/	/	/	.
CCC(Sc1nc2cc3c(cc2c(=O)n1CCCC(=O)NCc1ccc(OC)cc1)OCO3)C(=O)NCCCOC (configuration not stated)	.	/	/	/	-77
COc1cc(NS(=O)(=O)c2ccc(NC(=O)c3ccccc3C(=O)O)cc2)nc(OC)n1	.	/	/	/	.
SMILES	RXFP1 ag	gsp ag	gsp antagonist	Akt phos inh	RXFP1 antag
N#CCCn1cc(/C=C(\C#N)c2nc3ccccc3s2)c(-c2ccc(F)cc2)n1	.	?	.	-88%	.
CC1CCN(S(=O)(=O)c2ccc3nc(NCc4ccccc4)ccc3c2)CC1	.	/	/	/	.
COc1ccc(C2C(C(=O)c3cccs3)=C(O)C(=O)N2c2cccc(C)n2)cc1 (configuration not stated)	?	.[15.4 µM]	.	.	.
O=c1[nH]c(=O)n(Cc2ccccc2)c2c1C(C(F)(F)F)(C(F)(F)F)N=C(c1ccco1)N2	.	.	35µM	.	.
Cc1ccc2c(c1)/C(=N/OS(=O)(=O)c1ccccc1)CCS2	/	.	.	.	.
CN1CCN(CC(=O)c2cc(C(C)(C)C)c(O)c(C(C)(C)C)c2)CC1	.	.[15.4 µM]	.	.	-85
O=C(Nc1nnc(SCc2ccc(F)cc2)s1)C1Cc2ccccc2CN1C(=O)c1ccco1 (configuration not stated)	.	.[15.4 µM]	.	.	-64
